Measurements from the supplement of paper PMC12645437, “Orthogonal IMiD-Degron Pairs Induce Selective Protein Degradation in Cells” (ACS Chemical Biology, 2025).
Whole data set: some 8,300 sequences, median “log2 fold change of degron read counts, EGFP-low vs EGFP+ sorted cells (limma voom), compound-induced degradation” near -1.1, cut for the highest 2% near 3.2. The entries come from a sample that favours the highest values as a whole.

T1: CRBN, Q96SW2
T1 chain: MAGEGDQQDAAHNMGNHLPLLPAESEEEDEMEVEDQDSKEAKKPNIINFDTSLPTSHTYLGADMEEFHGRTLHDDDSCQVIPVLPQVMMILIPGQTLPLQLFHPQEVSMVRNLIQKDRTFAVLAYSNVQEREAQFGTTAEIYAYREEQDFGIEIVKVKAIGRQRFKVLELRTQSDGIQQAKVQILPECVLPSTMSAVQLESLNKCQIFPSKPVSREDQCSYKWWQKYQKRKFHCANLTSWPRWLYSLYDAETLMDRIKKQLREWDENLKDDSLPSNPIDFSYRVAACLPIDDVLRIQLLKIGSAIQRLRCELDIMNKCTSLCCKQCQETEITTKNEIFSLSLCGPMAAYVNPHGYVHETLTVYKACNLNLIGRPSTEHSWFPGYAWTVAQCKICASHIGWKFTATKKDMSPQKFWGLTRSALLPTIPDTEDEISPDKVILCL


Target: T1, CRBN, Q96SW2
Experiment: log2 fold change of degron read counts, EGFP-low vs EGFP+ sorted cells (limma voom), compound-induced degradation; higher = more compound-induced degradation of the degron-EGFP fusion; degrons are variants of IKZF1/3 zinc finger 2; compound dose not given here
Conditions: Jurkat, 18 h
Procedure: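 Pooled library of 8380 IKZF3 ZF2 degron mutants (positions 146-167 varied within the IKZF3 130-189 degron; only the varied core is printed, flanks not printed) fused to EGFP with IRES-mCherry, lentivirally expressed in Jurkat cells. mCherry+ cells were treated with one IMiD compound for 18 h (dose not stated) and FACS-sorted into EGFP-low and EGFP+ populations. Degron sequences were counted by NGS, and log2FC (EGFP-low vs EGFP+) was estimated by limma voom over 3 biological replicates.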

[1] = compound: compound 19 (5-tert-butyl-thalidomide)
[2] = compound: compound 22 (5-morpholino-thalidomide)
[3] = compound: compound 33 (diphenyl IMiD analogue)
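Also: pooled lentiviral library of zinc finger degron-EGFP fusions in mCherry-positive Jurkat cells, FACS-sorted after compound exposure, with degron abundance counted by next-generation sequencing.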

Sequence	log2 fold change of degron read counts [1]	log2 fold change of degron read counts [2]	log2 fold change of degron read counts [3]	log2 fold change of degron read counts (compound: thalidomide)
FRCPQCGAYFTQKGNLLRHIKL [46F_47R_49P_50Q_52G_53A_54Y_55F_67L_, Q9UKT9]	-1.85	-1.73	-0.273	-0.427
FVCNICGAPFTQKGNLLRHIKL [46F_47V_49N_50I_52G_53A_54P_55F_67L_, Q9UKT9]	1.87	3.32	2.44	3.33
FTCNICGAPFTQKGNLLRHIKL [46F_47T_49N_50I_52G_53A_54P_55F_67L_, Q9UKT9]	2.03	3.03	2.21	2.73
FLCNICGAPFTQKGNLLRHIKL [46F_47L_49N_50I_52G_53A_54P_55F_67L_, Q9UKT9]	1.46	1.8	2.1	2.49
FRCNICGAPFTQKGNLLRHIKL [46F_47R_49N_50I_52G_53A_54P_55F_67L_, Q9UKT9]	2.88	3.49	3.05	3.38
FVCNQCGAPFTQKGNLLRHIKL [46F_47V_49N_50Q_52G_53A_54P_55F_67L_, Q9UKT9]	-1.48	0.603	-0.000403	0.468
FNCNICGAPFTQKGNLLRHIKL [46F_47N_49N_50I_52G_53A_54P_55F_67L_, Q9UKT9]	3.04	1.9	0.574	0.97
FYCNICGAPFTQKGNLLRHIKL [46F_47Y_49N_50I_52G_53A_54P_55F_67L_, Q9UKT9]	3.87	3.54	2.43	1.04
FICNICGAPFTQKGNLLRHIKL [46F_47I_49N_50I_52G_53A_54P_55F_67L_, Q9UKT9]	1.31	3.43	2.32	2.76
FECNICGAPFTQKGNLLRHIKL [46F_47E_49N_50I_52G_53A_54P_55F_67L_, Q9UKT9]	0.92	-1.22	0.793	1.96
FRCEICGRPFTQKGNLLRHIKL [46F_47R_49E_50I_52G_53R_54P_55F_67L_, Q9UKT9]	-0.208	1.72	2.22	2.06
FNCPICGHTFTQKGNLLRHIKL [46F_47N_49P_50I_52G_53H_54T_55F_67L_, Q9UKT9]	-2.31	-2.29	-2.08	-2.24
FFCEICGRSFTQKGNLLRHIKL [46F_47F_49E_50I_52G_53R_54S_55F_67L_, Q9UKT9]	0.599	0.147	-0.0546	-0.893
FNCEQCGACFTQKGNLLRHIKL [46F_47N_49E_50Q_52G_53A_54C_55F_67L_, Q9UKT9]	-1.28	-2.78	-2.07	-2.41
